The full list was thinned out, with the strongest signals kept by preference.
Experiments:
Assay in all cases: glycan array binding signal (z-score within array); higher = stronger binding
Settings in all cases: glycan notation: IUPAC condensed, linker removed
GalNAc4S6S(b1-4)GlcNAc = biological target: GalNAc4S6S(b1-4)GlcNAc
Procedure, shortened: (§1)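 From the Consortium for Functional Glycomics database, 3228 arrays were curated, keeping only those whose protein sequence was available. Binding is given as a within-array Z-score averaged across arrays sharing a protein sequence and across linkers. Negative Z-scores can be read as non-binding.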

[1] = biological target: Glc(a1-4)Glc(a1-4)Glc(a1-4)Glc
Procedure, shortened: as §1

[2] = biological target: GlcNAc(b1-2)Man(a1-3)[GlcNAc(b1-4)][GlcNAc(b1-2)Man(a1-6)]Man(b1-4)GlcNAc(b1-4)GlcNAc
Procedure, shortened: as §1

[3] = biological target: GlcNAc(b1-3)Gal(b1-4)GlcNAc(b1-3)Gal(b1-4)GlcNAc(b1-3)Gal(b1-4)GlcNAc(b1-2)Man(a1-3)[GlcNAc(b1-3)Gal(b1-4)GlcNAc(b1-3)Gal(b1-4)GlcNAc(b1-3)Gal(b1-4)GlcNAc(b1-2)Man(a1-6)]Man(b1-4)GlcNAc(b1-4)[Fuc(a1-6)]GlcNAc
Procedure, shortened: as §1

GlcNAc(b1-3)Man = biological target: GlcNAc(b1-3)Man
Procedure, shortened: as §1

[4] = biological target: GlcNAc(b1-4)GlcNAc(b1-4)GlcNAc
Procedure, shortened: as §1

[5] = biological target: Kdn(a2-3)Gal(b1-4)[Fuc(a1-3)]GlcNAc
Procedure, shortened: as §1

MurNAc(b1-4)GlcNAc = biological target: MurNAc(b1-4)GlcNAc
Procedure, shortened: as §1

[6] = biological target: Neu5Ac(a2-3)Gal(b1-3)GlcNAc
Procedure, shortened: as §1

[7] = biological target: Neu5Ac(a2-3)Gal(b1-3)GlcNAc(b1-2)Man(a1-3)[GlcNAc(b1-4)][Neu5Ac(a2-3)Gal(b1-3)GlcNAc(b1-2)Man(a1-6)]Man(b1-4)GlcNAc(b1-4)GlcNAc
Procedure, shortened: as §1

[8] = biological target: Neu5Ac(a2-3)Gal(b1-4)GlcNAc(b1-2)Man(a1-3)[Neu5Ac(a2-3)Gal(b1-4)GlcNAc(b1-2)Man(a1-6)]Man(b1-4)GlcNAc(b1-4)GlcNAc
Procedure, shortened: as §1

[9] = biological target: Neu5Ac(a2-3)Gal(b1-4)GlcNAc(b1-2)[Neu5Ac(a2-3)Gal(b1-4)GlcNAc(b1-6)]Man(a1-6)[Neu5Ac(a2-3)Gal(b1-4)GlcNAc(b1-2)Man(a1-3)]Man(b1-4)GlcNAc(b1-4)GlcNAc
Procedure, shortened: as §1

[10] = biological target: Neu5Ac(a2-3)Gal(b1-4)GlcNAc(b1-3)GalNAc
Procedure, shortened: as §1

[11] = biological target: Neu5Ac(a2-3)Gal6S(b1-4)GlcNAc
Procedure, shortened: as §1

[12] = biological target: Neu5Ac(a2-3)[GalNAc(b1-4)]Gal(b1-4)Glc
Procedure, shortened: as §1

[13] = biological target: Neu5Ac(a2-6)Gal(b1-3)GlcNAc(b1-3)[Gal(b1-4)GlcNAc(b1-6)]Gal(b1-4)Glc
Procedure, shortened: as §1

[14] = biological target: Neu5Ac(a2-6)Gal(b1-4)GlcNAc
Procedure, shortened: as §1

[15] = biological target: Neu5Ac(a2-6)Gal(b1-4)GlcNAc(b1-2)Man(a1-6)[Man(a1-3)]Man(b1-4)GlcNAc(b1-4)GlcNAc
Procedure, shortened: as §1

[16] = biological target: Neu5Ac(a2-6)Gal(b1-4)GlcNAc(b1-2)[Neu5Ac(a2-6)Gal(b1-4)GlcNAc(b1-4)]Man(a1-3)[GlcNAc(b1-4)][Neu5Ac(a2-6)Gal(b1-4)GlcNAc(b1-2)[Neu5Ac(a2-6)Gal(b1-4)GlcNAc(b1-6)]Man(a1-6)]Man(b1-4)GlcNAc(b1-4)GlcNAc
Procedure, shortened: as §1

[17] = biological target: Neu5Ac(a2-6)Gal(b1-4)GlcNAc(b1-6)[Gal(b1-3)]GalNAc
Procedure, shortened: as §1

[18] = biological target: Neu5Ac(a2-6)GalNAc(b1-4)GlcNAc6S
Procedure, shortened: as §1

[19] = biological target: Neu5Ac(a2-8)Neu5Ac(a2-3)[GalNAc(b1-4)]Gal(b1-4)Glc
Procedure, shortened: as §1

[20] = biological target: Neu5Ac(a2-8)Neu5Ac(a2-8)Neu5Ac(a2-3)Gal(b1-4)Glc
Procedure, shortened: as §1

[21] = biological target: Neu5Ac9Ac(a2-6)Gal(b1-4)GlcNAc
Procedure, shortened: as §1

[22] = biological target: Neu5Gc(a2-8)Neu5Gc(a2-3)Gal(b1-4)GlcNAc(b1-3)Gal(b1-4)GlcNAc
Procedure, shortened: as §1

B1: Sp8391B-bot-388-20-388 (Bacteroides ovatus) (protein)
chain: GCQNNDENEQHYDNKLFISASNFTKEILFKAGDTNVETGLSVAIAKPEEHDIKVTMSPAPELLSTYKLAYYDETAVLLSEEHYSMPETSTTIKSGSIVSPELPIEFINTGELDIKTTYVLPVTIKSVEGIGVLQSAKTYYYVFRGASLINVVCNISRNRAYPDFKNDSKFNNLTENTMEILFKANSFPNTLNTLMGIESNYLLRIGDATIPNNQLQVATSVNNCTSADLQLESGKWYHVAVAFNKGNVKVYINGVEKLSGSTGKSSVSLGAKHTNEEDGSRCFWVGYSYKDDRYFDGVVSEVRIWNRALTAEEIQATNHFYTIEPESEGLIAYWKFDEGSGTVAKDYSVSGYDLTIEKEPKWESVSLPQ
- glycan array binding signal (z-score) (GalNAc4S6S(b1-4)GlcNAc): -0.043
- glycan array binding signal (z-score) [1]: -0.549
- glycan array binding signal (z-score) [2]: -0.101
- glycan array binding signal (z-score) [3]: 2.65
- glycan array binding signal (z-score) (GlcNAc(b1-3)Man): 0.083
- glycan array binding signal (z-score) [4]: -0.077
- glycan array binding signal (z-score) [5]: 1.91
- glycan array binding signal (z-score) (MurNAc(b1-4)GlcNAc): -0.265
- glycan array binding signal (z-score) [6]: -0.213
- glycan array binding signal (z-score) [7]: -0.652
- glycan array binding signal (z-score) [8]: -0.533
- glycan array binding signal (z-score) [9]: 0.918
- glycan array binding signal (z-score) [10]: -0.435
- glycan array binding signal (z-score) [11]: -0.501
- glycan array binding signal (z-score) [12]: 0.131
- glycan array binding signal (z-score) [13]: 6.14
- glycan array binding signal (z-score) [14]: -0.355
- glycan array binding signal (z-score) [15]: 0.075
- glycan array binding signal (z-score) [16]: 2.53
- glycan array binding signal (z-score) [17]: -0.211
- glycan array binding signal (z-score) [18]: -0.019
- glycan array binding signal (z-score) [19]: 0.19
- glycan array binding signal (z-score) [20]: 0.117
- glycan array binding signal (z-score) [21]: -0.27
- glycan array binding signal (z-score) [22]: -1.02

Reference: the supplement of paper PMC8728848
